Records with an inconclusive call do not appear. Activity calls are given as the source filed them. Rule for the calls, unless noted: active = hit-call score of the fitted dose curve at least 0.9, where 1 is the maximum; inactive = score below 0.9.
Assays:
[1] = target: Glucocorticoid receptor (Homo sapiens) (UniProt P04150); test: ATG_GR_TRANS: Attagene TRANS-FACTORIAL HepG2 Assay for human Glucocorticoid Receptor (GR) (AID 2282978; active = hit-call score of the fitted dose curve at least 0.9, where 1 is the maximum;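 note: activators score as hits since higher reporter transcript over DMSO is fitted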); details: HepG2 Attagene TRANS GR reporter, mRNA transcription
Procedure, shortened: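 HepG2 transient transfection, multiple reporter units, GAL4-UAS under NR-GAL4 chimera control. 24 h treatment. Reporter mRNA by RT-PCR/CE fluorescence, DMSO as negative control.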

[2] = target: Oxysterols receptor LXR-alpha (Homo sapiens) (UniProt Q13133); test: ATG_LXRa_TRANS: Attagene TRANS-FACTORIAL HepG2 Assay for human Liver X Receptor alpha (LXRa) (AID 2282980; active = hit-call score of the fitted dose curve at least 0.9, where 1 is the maximum); details: HepG2 Attagene TRANS reporter, LXRa transactivation
Procedure, shortened: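 HepG2 cells were transiently transfected with multiplexed reporter units driven by chimeric LXRa–GAL4 fusion proteins, then dosed for 24 h. Reporter mRNA was quantified by RT-PCR, fluorescent labelling and capillary electrophoresis; gain of signal fitted against DMSO baseline.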

[3] = target: Oxysterols receptor LXR-beta (Homo sapiens) (UniProt P55055); test: ATG_LXRb_TRANS: Attagene TRANS-FACTORIAL HepG2 Assay for human Liver X Receptor beta (LXRb) (AID 2282981; active = hit-call score of the fitted dose curve at least 0.9, where 1 is the maximum); details: HepG2 Attagene TRANS GAL4-LXRb reporter, mRNA
Procedure, shortened: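 Multiplexed reporter assay, HepG2, 24 h dosing. Fluorescence of labelled RT-PCR products after capillary electrophoresis gives transcript level; positive fitting direction relative to DMSO.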

[4] = target: Hepatocyte nuclear factor 4-alpha (Homo sapiens) (UniProt P41235); test: ATG_HNF4a_TRANS: Attagene TRANS-FACTORIAL HepG2 Assay for human Hepatocyte Nuclear Factor 4 alpha (HNF4a) (AID 2282982; active = hit-call score of the fitted dose curve at least 0.9, where 1 is the maximum); details: HepG2 HNF4a transactivation reporter, mRNA readout
Procedure, shortened: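 Endpoint reflects transcriptional activation of a GAL4-UAS reporter by an HNF4a-GAL4 chimera in transfected HepG2 cells, 24 h post-dosing. Fluorescence from RT-PCR products separated by capillary electrophoresis; DMSO baseline.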

[5] = ATG_M_32_TRANS: Attagene TRANS-FACTORIAL HepG2 Assay for M32 Transcription Factor (Internal Marker) (AID 2282984; active = hit-call score of the fitted dose curve at least 0.9, where 1 is the maximum;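 note: transcript level of a background control reporter unit measured by RT-PCR and capillary electrophoresis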); details: HepG2 Attagene TRANS M32 internal marker reporter
Procedure, shortened: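 Internal-marker readout from a multiplexed transcription reporter panel. HepG2 cells were transfected with GAL4-UAS reporter units, treated 24 hours, and reporter transcript levels determined by fluorescence after RT-PCR and capillary separation.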

[6] = target: Nuclear receptor subfamily 4 group A member 2 (Homo sapiens) (UniProt P43354); test: ATG_NURR1_TRANS: Attagene TRANS-FACTORIAL HepG2 Assay for human Nuclear Receptor Related Protein 1 (NURR1) (AID 2282985; active = hit-call score of the fitted dose curve at least 0.9, where 1 is the maximum); details: HepG2 Attagene TRANS reporter, mRNA readout
Procedure, shortened: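 Endpoint: reporter mRNA increase relative to DMSO. HepG2 cells transfected with reporter units, treated 24 h; RNA processed by RT-PCR, labelling, HpaI digestion and capillary electrophoresis.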

[7] = target: Transcriptional activator Myb (Homo sapiens) (UniProt P10242); test: ATG_Myb_CIS: Attagene CIS-FACTORIAL HepG2 Assay for human Myeloblastosis (Myb) Proto-Oncogene Transcription Factor (AID 2282986); details: HepG2 Attagene CIS-FACTORIAL Myb reporter transcription; actives raise or lower the signal
Procedure, shortened: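 Multiplexed cis-reporter system in HepG2: transient transfection, 24 h treatment, mRNA readout by RT-PCR and capillary electrophoresis. Both increases and decreases are scored versus DMSO negative control.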

[8] = target: Nuclear respiratory factor 1 (Homo sapiens) (UniProt Q16656); test: ATG_NRF1_CIS: Attagene CIS-FACTORIAL HepG2 Assay for human Nuclear Respiratory Factor 1 (NRF1) Orphan Gene (AID 2282987); details: HepG2 NRF1 cis-element reporter, Attagene multiplex; actives raise or lower the signal
Procedure, shortened: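 Endogenous factor activity was captured via cis-element-driven reporter transcripts in HepG2 cells. Following 24 h chemical treatment, transcripts were quantified by RT-PCR and capillary electrophoresis.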

[9] = target: Myc proto-oncogene protein (Homo sapiens) (UniProt P01106); test: ATG_Myc_CIS: Attagene CIS-FACTORIAL HepG2 Assay for human Myelocytomatosis (Myc) Proto-Oncogene Transcription Factor (AID 2282990); details: HepG2, Attagene cis-reporter transcription factor activity; actives raise or lower the signal
Procedure, shortened: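 Read-out: fluorescent reporter mRNA fragments resolved by capillary electrophoresis after RT-PCR. Human HepG2 liver cells carried transfected cis-element reporter units and were dosed for 24 h. Gain or loss of signal fitted relative to DMSO baseline.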

[10] = ATG_NRF2_ARE_CIS: Attagene CIS-FACTORIAL HepG2 Assay for human Nuclear Factor Erythroid 2 Related Factor 2 (NFR2) response to Antioxidant Response Elements (ARE) (AID 2282992); details: HepG2 Attagene ARE/NRF2 reporter, transcription factor activity; actives raise or lower the signal;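 for AC50: reporter mRNA level measured by RT-PCR and capillary electrophoresis fluorescence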
Procedure, shortened: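 Endogenous transcription factor activity in human liver HepG2 cells is tracked via a cis-element-driven reporter within a multiplexed set. mRNA induction is read by RT-PCR and capillary electrophoresis after 24 h, with DMSO as baseline.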

[11] = ATG_Oct_MLP_CIS: Attagene CIS-FACTORIAL HepG2 Assay for human Octamer-Binding Transcription Factor (Oct) (AID 2282993); details: HepG2 Attagene cis-factorial Oct reporter, mRNA; actives raise or lower the signal
Procedure, shortened: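 Readout is reporter transcript level from RT-PCR with fluorescent primer extension and capillary electrophoresis, fitted in both directions against DMSO. Transfected HepG2 reporter units report endogenous factor activity after 24 h dosing.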

[12] = target: Cellular tumor antigen p53 (Homo sapiens) (UniProt P04637); test: ATG_p53_CIS: Attagene CIS-FACTORIAL HepG2 Assay for human p53 Transcription Factor (AID 2282994); details: HepG2 p53 cis-element reporter, Attagene mRNA; actives raise or lower the signal
Procedure, shortened: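 Steps: transfect HepG2 with multiplexed cis reporter constructs; dose chemicals 24 h; extract RNA, reverse-transcribe, PCR-amplify reporter sequences; FAM-label, HpaI-digest, resolve fragments by CE. Activity fitted both directions relative to DMSO.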

[13] = target: Bile acid receptor (Homo sapiens) (UniProt Q96RI1); test: ATG_FXR_TRANS: Attagene TRANS-FACTORIAL HepG2 Assay for Farnesoid X Receptor (FXR) (AID 2282979; active = hit-call score of the fitted dose curve at least 0.9, where 1 is the maximum;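 note: hits raise reporter mRNA above DMSO so AC50 marks FXR activation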); details: HepG2 Attagene TRANS FXR-GAL4 reporter transcription
Procedure, shortened: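 HepG2 cells transiently transfected with reporter constructs in which a chimeric FXR-GAL4 protein drives a GAL4-UAS reporter; 24 h compound exposure. Reporter mRNA measured by RT-PCR, FAM labelling, HpaI digestion and capillary electrophoresis; gain-of-signal versus DMSO.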

[14] = ATG_NFI_CIS: Attagene CIS-FACTORIAL HepG2 Assay for human Nuclear Factor I (NFI) (AID 2282989); details: HepG2 cis-regulatory reporter, NFI response element transcription; actives raise or lower the signal
Procedure, shortened: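 Reporter transcripts were measured by RT-PCR with fluorescent primer extension and capillary electrophoresis 24 h post-treatment. HepG2 cells carried transiently transfected cis-regulated reporter constructs reporting endogenous factor activity; gain or loss fitted against DMSO baseline.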

[15] = ATG_NF_kB_CIS: Attagene CIS-FACTORIAL HepG2 Assay for human Nuclear Factor Kappa B (NF-kB) (AID 2282991); details: HepG2 Attagene cis-factorial NF-kB reporter mRNA; actives raise or lower the signal
Procedure, shortened: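 After 24 h compound incubation, transfected HepG2 cells yield total RNA; reporter cDNA is PCR-amplified, end-labelled with 6-FAM, HpaI-digested and analysed on a genetic analyser. Endogenous factor activity, DMSO-referenced bidirectional fit.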

[16] = ATG_M_06_TRANS: Attagene TRANS-FACTORIAL HepG2 Assay for M06 Transcription Factor (Internal Marker) (AID 2282983; active = hit-call score of the fitted dose curve at least 0.9, where 1 is the maximum); details: HepG2 Attagene TRANS M06 internal marker reporter
Procedure, shortened: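 In this multiplexed HepG2 system, compounds are incubated 24 h with cells carrying GAL4-UAS reporter units. Reporter RNA is amplified and resolved by capillary electrophoresis, and induction is scored against DMSO.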

[17] = BSK_3C_TissueFactor: BioMAP Diversity Plus: 3C Assay for Tissue Factor Biomarker Activity (AID 2282997); details: BioMAP 3C HUVEC, tissue factor biomarker readout; actives raise or lower the signal
Procedure, shortened: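 Readout: Tissue Factor ELISA. Cells: human primary umbilical vein endothelium. Time: 24 h after dosing. Analysis: bidirectional fit, DMSO baseline.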

[18] = BSK_3C_uPAR: BioMAP Diversity Plus: 3C Assay for Urokinase-type plasminogen activator receptor (uPAR) Biomarker Activity (AID 2282998); details: BioMAP 3C HUVEC, uPAR biomarker ELISA; actives raise or lower the signal
Procedure, shortened: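 Cell-surface uPAR on HUVEC (3C system) read by ELISA at 24 h post-treatment, with DMSO as baseline and fitting in both directions. Parallel cultures stained with SRB to flag overt cytotoxicity.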

[19] = BSK_3C_VCAM1: BioMAP Diversity Plus: 3C Assay for Vascular cell adhesion molecule 1 (VCAM1) Biomarker Activity (AID 2282999); details: BioMAP 3C HUVEC, VCAM1 ELISA, cytokine-stimulated; actives raise or lower the signal
Procedure, shortened: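 HUVEC primary cells, 24 h compound exposure; VCAM-1 by ELISA; gain/loss of signal fitted bidirectionally vs DMSO baseline.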

[20] = BSK_4H_Eotaxin3: BioMAP Diversity Plus: 4H Assay for Eotaxin 3 Biomarker Activity (AID 2283000); details: primary human endothelial cells (HUVEC); actives raise or lower the signal;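 note: CCL26 protein level quantified by ELISA in parallel with SRB cytotoxicity check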
Procedure, shortened: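 HUVEC, 24 h post-dose, ELISA for Eotaxin-3/CCL26. Gain or loss of signal fitted bidirectionally vs DMSO baseline.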

Measured: AC50

Chain of Oxysterols receptor LXR-alpha (Homo sapiens) (Q13133 whole entry, looked up, the tested form may be a part): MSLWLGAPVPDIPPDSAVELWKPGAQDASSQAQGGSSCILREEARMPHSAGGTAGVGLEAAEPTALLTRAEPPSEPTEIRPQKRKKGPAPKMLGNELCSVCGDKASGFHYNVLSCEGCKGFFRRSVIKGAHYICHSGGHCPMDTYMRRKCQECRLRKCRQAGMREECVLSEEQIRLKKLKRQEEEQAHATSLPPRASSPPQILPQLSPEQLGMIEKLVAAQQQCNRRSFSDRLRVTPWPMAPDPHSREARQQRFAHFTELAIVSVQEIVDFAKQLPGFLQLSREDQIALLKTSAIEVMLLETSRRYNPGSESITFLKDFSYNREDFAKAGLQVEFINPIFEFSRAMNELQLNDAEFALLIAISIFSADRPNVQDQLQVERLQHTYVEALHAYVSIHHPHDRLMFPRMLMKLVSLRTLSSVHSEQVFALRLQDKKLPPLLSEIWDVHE
Chain of Transcriptional activator Myb (Homo sapiens) (P10242 whole entry, looked up): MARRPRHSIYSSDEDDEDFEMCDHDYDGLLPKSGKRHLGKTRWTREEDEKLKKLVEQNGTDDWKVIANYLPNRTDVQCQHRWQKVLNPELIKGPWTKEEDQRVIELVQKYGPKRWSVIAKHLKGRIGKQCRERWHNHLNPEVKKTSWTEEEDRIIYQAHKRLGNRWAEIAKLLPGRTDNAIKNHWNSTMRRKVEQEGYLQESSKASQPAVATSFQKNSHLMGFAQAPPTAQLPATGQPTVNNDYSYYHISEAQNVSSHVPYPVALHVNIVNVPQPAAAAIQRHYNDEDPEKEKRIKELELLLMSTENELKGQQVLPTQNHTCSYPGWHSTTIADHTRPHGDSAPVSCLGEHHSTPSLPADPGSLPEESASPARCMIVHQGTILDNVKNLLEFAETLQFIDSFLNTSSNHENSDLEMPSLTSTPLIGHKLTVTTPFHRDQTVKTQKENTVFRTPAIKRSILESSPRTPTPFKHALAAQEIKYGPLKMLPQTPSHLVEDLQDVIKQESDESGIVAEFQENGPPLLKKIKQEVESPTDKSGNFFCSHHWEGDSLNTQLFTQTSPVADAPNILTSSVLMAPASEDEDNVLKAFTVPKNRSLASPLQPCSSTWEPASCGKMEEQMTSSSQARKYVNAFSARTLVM
Chain of Oxysterols receptor LXR-beta (Homo sapiens) (P55055 whole entry, looked up, the tested form may be a part): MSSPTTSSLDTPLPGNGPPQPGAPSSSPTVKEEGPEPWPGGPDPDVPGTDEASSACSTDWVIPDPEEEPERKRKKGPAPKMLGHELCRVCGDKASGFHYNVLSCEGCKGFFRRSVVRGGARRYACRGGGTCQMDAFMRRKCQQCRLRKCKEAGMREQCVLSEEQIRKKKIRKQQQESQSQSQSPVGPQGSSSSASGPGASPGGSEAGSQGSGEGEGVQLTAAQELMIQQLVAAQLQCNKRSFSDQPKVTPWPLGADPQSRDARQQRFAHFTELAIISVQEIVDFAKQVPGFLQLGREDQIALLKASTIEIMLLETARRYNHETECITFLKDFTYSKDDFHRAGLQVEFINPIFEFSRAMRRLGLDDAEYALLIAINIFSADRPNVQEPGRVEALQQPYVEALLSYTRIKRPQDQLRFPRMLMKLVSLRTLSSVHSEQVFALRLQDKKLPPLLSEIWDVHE
Chain of Hepatocyte nuclear factor 4-alpha (Homo sapiens) (P41235 whole entry, looked up, the tested form may be a part): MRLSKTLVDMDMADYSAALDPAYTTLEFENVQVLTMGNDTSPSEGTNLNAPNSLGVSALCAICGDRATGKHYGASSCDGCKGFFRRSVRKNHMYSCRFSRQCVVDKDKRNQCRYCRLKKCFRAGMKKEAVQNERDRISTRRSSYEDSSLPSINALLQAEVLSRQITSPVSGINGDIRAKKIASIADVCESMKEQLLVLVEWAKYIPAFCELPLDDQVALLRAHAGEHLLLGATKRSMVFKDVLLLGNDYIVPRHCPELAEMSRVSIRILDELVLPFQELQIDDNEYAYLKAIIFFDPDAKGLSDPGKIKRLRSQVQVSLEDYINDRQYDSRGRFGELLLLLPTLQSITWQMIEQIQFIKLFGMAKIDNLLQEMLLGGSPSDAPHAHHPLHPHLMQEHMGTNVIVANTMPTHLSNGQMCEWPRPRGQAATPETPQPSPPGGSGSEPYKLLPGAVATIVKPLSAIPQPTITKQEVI
Chain of Cellular tumor antigen p53 (Homo sapiens) (P04637 whole entry, looked up, the tested form may be a part): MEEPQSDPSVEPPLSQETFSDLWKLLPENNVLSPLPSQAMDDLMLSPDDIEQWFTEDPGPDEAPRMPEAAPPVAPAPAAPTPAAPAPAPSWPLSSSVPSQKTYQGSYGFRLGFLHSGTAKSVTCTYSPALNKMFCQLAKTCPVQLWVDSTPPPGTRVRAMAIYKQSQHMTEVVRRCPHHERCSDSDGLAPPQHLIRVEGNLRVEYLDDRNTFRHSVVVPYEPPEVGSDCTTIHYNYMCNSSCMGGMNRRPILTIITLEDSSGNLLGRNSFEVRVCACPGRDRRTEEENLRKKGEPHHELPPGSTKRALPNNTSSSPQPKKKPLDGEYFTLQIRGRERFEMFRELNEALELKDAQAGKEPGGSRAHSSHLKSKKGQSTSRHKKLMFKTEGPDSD
Chain of Myc proto-oncogene protein (Homo sapiens) (P01106 whole entry, looked up, the tested form may be a part): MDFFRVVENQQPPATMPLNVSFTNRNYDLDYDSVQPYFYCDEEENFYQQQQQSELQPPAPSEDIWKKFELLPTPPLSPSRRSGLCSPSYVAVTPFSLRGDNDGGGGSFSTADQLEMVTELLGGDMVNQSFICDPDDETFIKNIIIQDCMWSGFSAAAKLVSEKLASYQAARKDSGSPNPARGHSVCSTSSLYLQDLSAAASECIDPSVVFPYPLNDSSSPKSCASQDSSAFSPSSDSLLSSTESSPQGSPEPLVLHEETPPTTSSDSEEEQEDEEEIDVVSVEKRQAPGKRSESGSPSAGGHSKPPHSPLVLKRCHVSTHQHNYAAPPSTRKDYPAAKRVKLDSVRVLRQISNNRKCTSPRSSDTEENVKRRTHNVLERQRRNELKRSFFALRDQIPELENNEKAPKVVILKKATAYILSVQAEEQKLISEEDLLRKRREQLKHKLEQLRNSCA
Chain of Bile acid receptor (Homo sapiens) (Q96RI1 whole entry, looked up, the tested form may be a part): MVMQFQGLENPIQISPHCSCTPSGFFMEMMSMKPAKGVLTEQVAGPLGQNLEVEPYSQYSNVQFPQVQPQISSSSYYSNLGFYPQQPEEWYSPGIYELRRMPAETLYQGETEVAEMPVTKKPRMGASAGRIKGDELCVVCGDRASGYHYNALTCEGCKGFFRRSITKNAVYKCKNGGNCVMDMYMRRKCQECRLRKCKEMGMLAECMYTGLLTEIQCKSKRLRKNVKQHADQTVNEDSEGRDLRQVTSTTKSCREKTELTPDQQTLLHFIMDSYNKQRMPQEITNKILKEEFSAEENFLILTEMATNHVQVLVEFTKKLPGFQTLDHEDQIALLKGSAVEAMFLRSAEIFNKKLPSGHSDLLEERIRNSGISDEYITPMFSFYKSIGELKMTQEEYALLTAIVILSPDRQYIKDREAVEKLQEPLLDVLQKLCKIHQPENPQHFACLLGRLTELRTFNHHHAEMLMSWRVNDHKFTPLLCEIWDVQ
Chain of Glucocorticoid receptor (Homo sapiens) (P04150 whole entry, looked up, the tested form may be a part): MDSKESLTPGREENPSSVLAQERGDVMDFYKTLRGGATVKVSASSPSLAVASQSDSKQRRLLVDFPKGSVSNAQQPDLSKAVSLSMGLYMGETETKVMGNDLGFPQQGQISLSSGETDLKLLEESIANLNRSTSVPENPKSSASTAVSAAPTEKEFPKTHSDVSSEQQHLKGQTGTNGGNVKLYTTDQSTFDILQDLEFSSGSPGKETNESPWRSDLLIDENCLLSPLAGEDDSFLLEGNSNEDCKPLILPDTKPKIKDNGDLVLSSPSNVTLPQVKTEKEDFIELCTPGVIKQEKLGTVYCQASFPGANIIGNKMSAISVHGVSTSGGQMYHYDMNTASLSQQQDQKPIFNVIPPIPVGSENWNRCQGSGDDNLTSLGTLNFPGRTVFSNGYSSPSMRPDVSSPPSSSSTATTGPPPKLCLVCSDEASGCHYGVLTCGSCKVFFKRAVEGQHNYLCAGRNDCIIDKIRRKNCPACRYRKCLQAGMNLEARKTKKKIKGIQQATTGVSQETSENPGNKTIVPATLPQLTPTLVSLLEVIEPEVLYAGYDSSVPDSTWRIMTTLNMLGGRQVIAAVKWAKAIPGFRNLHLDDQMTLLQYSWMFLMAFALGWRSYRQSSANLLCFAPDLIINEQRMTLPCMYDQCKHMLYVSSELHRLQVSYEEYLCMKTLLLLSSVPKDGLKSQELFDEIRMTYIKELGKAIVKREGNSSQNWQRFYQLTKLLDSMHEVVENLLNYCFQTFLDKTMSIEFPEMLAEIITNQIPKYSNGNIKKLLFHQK
Chain of Nuclear receptor subfamily 4 group A member 2 (Homo sapiens) (P43354 whole entry, looked up): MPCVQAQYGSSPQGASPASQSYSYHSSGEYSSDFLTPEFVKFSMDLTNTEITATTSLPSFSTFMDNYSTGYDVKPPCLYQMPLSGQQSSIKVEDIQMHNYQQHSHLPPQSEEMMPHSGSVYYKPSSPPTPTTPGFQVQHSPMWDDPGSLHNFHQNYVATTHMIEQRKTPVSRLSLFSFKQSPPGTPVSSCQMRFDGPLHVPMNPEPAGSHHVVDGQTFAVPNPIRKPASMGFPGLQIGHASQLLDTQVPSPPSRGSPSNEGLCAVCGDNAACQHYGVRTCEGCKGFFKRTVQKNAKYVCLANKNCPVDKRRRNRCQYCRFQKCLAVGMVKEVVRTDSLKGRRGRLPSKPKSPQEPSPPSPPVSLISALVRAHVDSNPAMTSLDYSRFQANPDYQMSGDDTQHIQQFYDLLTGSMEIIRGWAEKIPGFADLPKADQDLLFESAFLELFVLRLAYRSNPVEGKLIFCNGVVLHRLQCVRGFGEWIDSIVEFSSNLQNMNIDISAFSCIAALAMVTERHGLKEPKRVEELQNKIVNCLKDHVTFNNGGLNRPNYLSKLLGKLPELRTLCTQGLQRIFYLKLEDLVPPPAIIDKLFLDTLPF

Cc1ccccc1C=O
not listed: [13] | [14] | [15] | [16] | [17] | [18] | [19] | [20]
inactive: all other assays above

CC(=O)OCC=Cc1ccccc1
active: [10] 34.9 µM
inactive: [1] | [13] | [5] | [6] | [7] | [8] | [9] | [11] | [12]

CCCCCCCCCCN
not listed: [4] | [13] | [16] | [17] | [18] | [19] | [20]
inactive: all other assays above

CC(=O)OCCC(C)CC(C)(C)C (stereo not drawn)
not listed: [2] | [3] | [4] | [5]
inactive: all other assays above

O=C(O)c1cn(C2CC2)c2cc(N3CCNCC3)c(F)cc2c1=O
inactive: [1] | [13] | [16] | [7] | [9] | [11] | [12] | [17] | [18] | [19] | [20]

NC(=O)Nc1ccc(Cl)cc1
not listed: [3] | [6] | [13] | [16] | [17] | [18] | [19] | [20]
inactive: all other assays above

Cc1c(Cl)c(=O)oc2cc(O)ccc12
inactive: [1] | [3] | [5] | [7] | [8] | [14] | [9] | [15] | [11] | [12]
active: [2] 20.9 µM | [10] 78.5 µM

CC(C)(CO)[N+](=O)[O-]
not listed: [12] | [13] | [15] | [16] | [17] | [18] | [19] | [20]
inactive: all other assays above

c1ccc2[nH]ccc2c1
not listed: [4] | [5] | [13] | [17] | [18] | [19] | [20]
inactive: all other assays above

CC(CCO)CCCC(C)(C)O (stereo not drawn)
not listed: [4] | [6] | [12] | [13] | [17] | [18] | [19] | [20]
inactive: all other assays above

From PubChem BioAssay (EPA / NIEHS)
